Compound activity deposited in PubChem BioAssay by National Center for Advancing Translational Sciences (NCATS).
FUS suppressor: rescues growth of FUS-expressing yeast. S. cerevisiae FUS-expressing, growth rescue, OD600, 24 h. Potency, µM (doses to about 76.6 µM), most hits filed as activators. actives 0.24% (n = 390,000). AID 1347120; also: nearly all actives have a fitted effect of over 55% in size
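Steps: raffinose overnight preculture; dilution to OD 0.005 in 2% galactose minimal medium; compound addition (concentration series); 24hr at 30C, 99% humidity; absorbance read at 600 nm.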
aSyn rescue: rescues yeast growth from alpha-synuclein toxicity; Yeast expressing alpha-synuclein, growth rescue, BacTiter-Glo, 24 h; Potency, µM (series often up to 46.1 µM), most hits filed as activators; actives 0.14% (n = 370,000); AID 652106; also: nearly all actives have a fitted effect of over 65% in size
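Screening used galactose-induced yeast with toxic alpha-synuclein levels, exposed to compound for 24 hr at 30 deg C. Cell growth, read with BacTiter-Glo luminescence, gave the measured signal.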
Abeta rescue: A-beta toxicity reversal in yeast; Potency, µM (top dose mostly 46.1 µM), actives largely listed as activators; actives 0.063% (n = 410,000); yeast expressing A-beta42, growth rescue, OD600, 48 h; response scale: 0% DMSO, 100% iron-clioquinol control; also: nearly all actives have a fitted effect of over 55% in size
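Yeast A-beta toxicity model in growth medium with pinned compounds, 48 h at 30 C; growth read as absorbance at 600 nm. Normalized to FeCl3/clioquinol equimolar mix (positive) and DMSO (negative).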
TDP43 rescue: inhibitors of TDP-43 toxicity in yeast; TDP-43 expressing yeast growth rescue, BacTiter-Glo, 24 h; Potency, µM (highest dose often 46.1 µM), usual class: activators; actives 1.8% (n = 410,000); AID 652104; also: nearly all actives have a fitted effect of over 50% in size
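Luminescence from BacTiter-Glo reports growth of TDP-43-expressing yeast after 24 hr at 30 deg C with compound. Cells were raffinose-pregrown to mid-log, then seeded in galactose medium at OD600=0.02.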
Large screens that a line does not name were inactive. The list is not random: actives were taken first. Their share in the collection is about 2.1%. Calls follow the shape of the dose curve; as a rule, active = well fitted curve in the direction sought with a large enough effect; inconclusive = small, poorly fitted or top-dose-only effect, or another doubt; inactive = no such curve, though single readings can be large; an effect the other way counts as inactive or inconclusive.

COc1cccc(N=C2SC(C(=O)Nc3ccc(F)cc3)CC(=O)N2C)c1 (stereo unspecified)	none
Cc1ccc(CN2CCC(Oc3cccc(C(=O)NCc4cccnc4)c3)CC2)o1	none
CC(=O)c1cccc(NC(=O)CCc2c(C)nc3c(c(C)nn3-c3ccccc3)c2C)c1	TDP43 rescue 6.3µM (no result: aSyn rescue)
CCc1c(C)c(C#N)c2nc3ccccc3n2c1NC	none
Cn1cc(C(=O)C(=O)N2CCc3ccccc32)c2ccccc21	none
COC(=O)c1ccc2nc(-c3ccco3)c(Cc3ccc(C)cc3)n2c1	aSyn rescue inconclusive, TDP43 rescue 20µM
O=C(CCNc1cc(Cl)cc(Cl)c1)c1ccco1	TDP43 rescue 15.8µM
O=C(COC(=O)CNC(=O)c1ccc(Cl)cc1Cl)NC1CC1	none
CCc1ccc(NC(=O)C(C)OC(=O)c2ccc(NS(=O)(=O)c3ccc(C)c([N+](=O)[O-])c3)cc2)cc1 (stereo unspecified)	none (no result: FUS suppressor)
Cc1ccc(NC(=O)C(C)OC(=O)c2ccc(NC(=O)CC#N)cc2)cc1S(=O)(=O)N1CCOCC1 (stereo unspecified)	FUS suppressor 14µM
O/N=C1\CCCc2ccc3ccccc3c21	TDP43 rescue 11µM
O=C(C1CCCCC1)N(Cc1cccnc1)c1nc2ccc(F)cc2s1	TDP43 rescue inconclusive (no result: aSyn rescue)
C[C@H]1CN([C@@H](C)CO)S(=O)(=O)c2ccc(C#Cc3ccccn3)cc2O[C@H]1CN(C)Cc1ccc(F)cc1	none
Cc1ccc(S(=O)(=O)N2CCN(C(=O)CCOc3cc(C)ccc3C)CC2)cc1	TDP43 rescue 35.5µM
O=C(O)c1ccc(COc2ccc3ccccc3c2/C=C2/NC(=O)N(c3ccccc3)C2=O)cc1	FUS suppressor 35µM
c1ccc(-c2nc(-c3ccco3)n3ccccc23)cc1	TDP43 rescue 25µM
CCc1cc2c(SCC(=O)NC3CC3)ncnc2s1	none (no result: FUS suppressor)
CC(C)(C)C(=O)NC(=S)Nc1ccc(C(F)(F)F)cc1	Abeta rescue 12.6µM
CCOc1ccc(CCNC(=O)c2nc(-c3cccc(F)c3)n3c2CCCCC3)cc1OCC	FUS suppressor inconclusive, TDP43 rescue 17.8µM (no result: aSyn rescue)
Cc1coc2c(C)c3oc(=O)c(CCC(=O)NCCCN4CCOCC4)c(C)c3cc12	none
CC(=O)N1N=C(c2ccc(Cl)cc2)CC1c1ccc([N+](=O)[O-])cc1 (stereo unspecified)	none
O=C1c2ccccc2C(=O)N1CCc1c(-c2ccccc2)[nH]c2ccccc12	TDP43 rescue 11µM
O=C(COC(=O)Cc1c(Cl)cccc1Cl)NC1CCCC1	TDP43 rescue 20µM
Cc1ccc(C2C=C(c3ccccc3OC(F)F)Nc3ncnn32)cc1 (stereo unspecified)	TDP43 rescue 13µM (no result: FUS suppressor)
Cc1ccccc1-c1nc(NCC2CC2)nc2ccsc12	TDP43 rescue inconclusive
CC(C)(C)OC(=O)C[C@@H]1C/C=C\C[C@@H](CC(=O)N(CCO)Cc2ccccc2)C(=O)N[C@H](Cc2c[nH]c3ccccc23)COC1=O	FUS suppressor inconclusive
Cc1ccc(S(=O)(=O)C(CNS(=O)(=O)c2ccc(F)c(C(F)(F)F)c2)c2ccco2)cc1 (stereo unspecified)	TDP43 rescue 3.98µM (no result: aSyn rescue)
Cc1cc(F)ccc1NS(=O)(=O)c1c(C)nc2scc(C)n2c1=O	TDP43 rescue 20µM
COCCCNC(=O)c1csc([C@@H]2C[C@H](O)[C@@H](CO)O2)n1	TDP43 rescue inconclusive
Cc1cnc(C=O)c2cccc([N+](=O)[O-])c12	TDP43 rescue 20µM
Cc1ccccc1NS(=O)(=O)c1ccc2[nH]c3c(c2c1)CCCCC3	FUS suppressor 35µM, aSyn rescue inconclusive, TDP43 rescue inconclusive
CCOc1cccc(NC(=O)C2CC(=O)N(C)C(=Nc3cccc(OC)c3)S2)c1 (stereo unspecified)	FUS suppressor inconclusive, TDP43 rescue 35.5µM (no result: aSyn rescue)
O=C1c2ccccc2S(=O)(=O)c2cc(C(=O)N3CCN(c4ccc(Cl)cn4)CC3)ccc21	TDP43 rescue 20µM
COC(=O)c1ccc(OC(=O)c2cccnc2)cc1	none
CCn1c(SCC(=O)Nc2ccc(N3CCOCC3)cc2)nnc1-c1ccco1	none
Cc1nc2cc(Oc3nc(NCCN(C)C)nc4ccsc34)ccc2s1	none
CCOC(=O)c1ccc(NC(=O)C2CCCN(c3cnccn3)C2)cc1 (stereo unspecified)	aSyn rescue inconclusive, TDP43 rescue 20µM
O=C(CC(c1ccccc1)c1ccccc1)OCn1nnc2ccccc2c1=O	TDP43 rescue 18µM
COc1ccc([C@H]2OC(=O)C[C@H]2C(=O)N2CCN(c3ccccc3C(F)(F)F)CC2)cc1OC	none (no result: aSyn rescue, Abeta rescue, TDP43 rescue)
CCOc1cc(C(c2c(O)nc(SC)[nH]c2=O)c2c(O)nc(SC)[nH]c2=O)ccc1O	none
COc1cccc(C2c3[nH]c4ccccc4c3C[C@H]3C(=O)N(C4CC4)CC(=O)N23)c1 (stereo partly specified)	none
Cc1nc2ccccn2c1C(=O)CSc1ccccc1Cl	TDP43 rescue 35.5µM
COc1ccc(-c2ccc(CN3C(C(C)C)C(=O)N(Cc4cn(CCC5OCCO5)nn4)CCS3(=O)=O)cc2)cc1 (stereo unspecified)	FUS suppressor inconclusive, TDP43 rescue 35µM
CCOc1ccc(/C=C(\C#N)C(=O)c2c(C)[nH]c3ccccc23)cc1OC	TDP43 rescue 20µM
c1ccc(-c2csc3ncnc(N4CCc5ccccc5C4)c23)cc1	TDP43 rescue 11µM (no result: FUS suppressor)
COc1ccc2c(c1)c(=O)c(S(=O)(=O)c1ccc(C)c(C)c1)cn2CC(=O)Nc1ccccc1	FUS suppressor 12.6µM (no result: aSyn rescue)
CC1=NN(/C(=N\c2nnc(C)s2)Nc2ccc(C(C)(C)C)cc2)[C@H](c2ccc(C)cc2)S1	FUS suppressor inconclusive, TDP43 rescue 35.5µM
COc1ccccc1NC(=O)Nc1nc(CC(=O)NCc2c(F)cccc2F)cs1	none
S=C(NCCSCc1ccc(Cl)cc1Cl)Nc1ccccc1	TDP43 rescue 16µM
CCCCOc1ccc(-c2nnc(-c3cc[n+](C)cc3)o2)cc1	none
O=C(c1cc2c(Cl)nc3ccccc3c2s1)N1CCCCC1	TDP43 rescue 35.5µM (no result: aSyn rescue)
Cc1c(CCO)c(=O)[nH]n1S(=O)(=O)c1ccccc1	none
CCCCSc1nc(NCc2ccco2)c2c3c(sc2n1)COC(C)(C)C3	TDP43 rescue inconclusive
Cc1ccc(N2CCN(C(=O)c3ccccc3F)CC2)c(C)c1	TDP43 rescue inconclusive
COc1ccc(CCN(C)C(=O)c2cc(-c3ccccc3)nc3ccc(C)cc23)cc1OC	none
CC(=NNC(=S)N1CC2CCC(CC2)C1)c1ccccn1	TDP43 rescue 22µM
Cc1ccc(C(=O)Nc2nc(-c3ccccn3)cs2)s1	aSyn rescue 3.5µM, Abeta rescue inconclusive, TDP43 rescue inconclusive
COc1ccc(C/C(N)=N/OC(=O)c2ccc(Cl)cc2)cc1	TDP43 rescue inconclusive
Cc1cc(NS(=O)(=O)c2ccc(-c3ccccc3)cc2)no1	Abeta rescue inconclusive, TDP43 rescue 10µM
Brc1ccc(Oc2nnnn2-c2ccccc2)cc1	TDP43 rescue 15.8µM
COc1ccc(/C=C(/C(=O)c2cccs2)N2C=CC=CC2=C(C#N)C#N)cc1	aSyn rescue 18µM, TDP43 rescue inconclusive
Cc1c(C(=O)Nc2ccccc2)cnn1-c1ccccc1	none
O=C(c1c[nH]c(C(=O)N2CCN(c3ccccc3F)CC2)c1)c1cccc(Cl)c1Cl	aSyn rescue inconclusive, Abeta rescue 3.16µM, TDP43 rescue 25.1µM
CSc1ccc(CCNC(=O)c2cc(C)nn2-c2ccccc2)cc1	none (no result: Abeta rescue)
CSc1ccc(-c2cc3c(c4c2ccn4C)C2CCC3O2)cc1 (stereo unspecified)	aSyn rescue inconclusive, TDP43 rescue 25.1µM
CC(C)C1C(=O)N(Cc2cn(CCC3OCCO3)nn2)CCS(=O)(=O)N1Cc1ccc(-c2ccccc2Cl)cc1 (stereo unspecified)	FUS suppressor inconclusive, aSyn rescue inconclusive, TDP43 rescue 35µM
CC(C)(C)c1ccc(OCCNCc2ccccc2)cc1	none
